From PubChem BioAssay
The full list was thinned out, with hits kept by preference.
TDP1 inh: qHTS Assay for Inhibitors of Tyrosyl-DNA Phosphodiesterase (TDP1). Tyrosyl-DNA phosphodiesterase 1 (Homo sapiens), Q9NUW8. recombinant TDP1, AlphaScreen DNA substrate cleavage. Potency, µM (top dose mostly 130 µM), without a hit: at the top dose activity change, negative = inhibition, usual class: inhibitors. actives 0.28% (n = 350,000). AID 485290, 2010; also: nearly all actives have a fitted effect of over 40% in size
Target sequence (Q9NUW8 whole entry, looked up): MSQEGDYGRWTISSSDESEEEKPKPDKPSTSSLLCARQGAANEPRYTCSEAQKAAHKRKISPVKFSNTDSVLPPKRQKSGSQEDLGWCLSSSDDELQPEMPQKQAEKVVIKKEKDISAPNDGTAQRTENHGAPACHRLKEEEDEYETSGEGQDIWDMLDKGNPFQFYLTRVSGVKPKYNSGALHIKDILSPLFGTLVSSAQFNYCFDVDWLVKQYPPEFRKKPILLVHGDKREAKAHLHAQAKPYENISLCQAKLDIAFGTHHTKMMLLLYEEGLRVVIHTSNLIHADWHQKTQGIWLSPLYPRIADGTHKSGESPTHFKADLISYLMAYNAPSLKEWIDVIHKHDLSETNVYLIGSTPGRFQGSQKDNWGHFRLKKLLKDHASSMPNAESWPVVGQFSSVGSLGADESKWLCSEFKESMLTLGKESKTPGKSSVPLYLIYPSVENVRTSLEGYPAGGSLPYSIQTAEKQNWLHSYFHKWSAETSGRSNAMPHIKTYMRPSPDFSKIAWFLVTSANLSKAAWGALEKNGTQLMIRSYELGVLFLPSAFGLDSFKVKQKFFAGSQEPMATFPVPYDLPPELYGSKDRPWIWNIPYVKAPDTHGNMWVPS
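E. coli-derived human Tdp1, 1 nM final. Cpd preinc 15 min RT; substrate 15 nM final, 5 min RT; AS bead mix 10 ug/ml final, 10 min RT. Signal loss = tyrosine-FITC cleavage. No-enzyme wells = max signal.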
L3MBTL1 block: qHTS Assay for the Inhibitors of L3MBTL1; AlphaScreen L3MBTL1–H3K9me1 peptide binding; actives 0.66% (n = 230,000); Potency, µM (doses to about 57.1 µM), without a hit: top-dose activity, negative = inhibition, actives largely listed as inhibitors; also: nearly all actives have a fitted effect of over 60% in size
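Read-out is AlphaScreen signal from streptavidin donor and nickel chelate acceptor beads (10 ug/mL final each) bridging L3MBTL1 (50 nM) and biotinylated K9-monomethylated H3(1-15) peptide (75 nM), after 30 min compound exposure at room temperature.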
JMJD2E inh: qHTS Assay for Inhibitors of Human Jumonji Domain Containing 2E (JMJD2E). Lysine-specific demethylase 4E (Homo sapiens), B2RXH2. JMJD2E catalytic domain, FDH-coupled NADH fluorescence (FDH is formaldehyde dehydrogenase). Potency, µM (highest dose often 57.1 µM), for the others: at the top dose activity change, negative = inhibition, usual class: inhibitors. actives 1.6% (n = 230,000). AID 2147, 2009; active = well fitted inhibition curve with a large enough effect, not every such curve was filed as active; inconclusive = small, poorly fitted or top-dose-only effect, or another doubt; inactive = no such curve, though single readings can be large or run the other way;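 also: 0% = wells with enzyme and -100% = buffer wells without enzyme; nearly all actives have a fitted effect of over 50% in size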
RECQ1 helicase: qHTS Assay for Inhibitors of RecQ-Like Dna Helicase 1 (RECQ1); ATP-dependent DNA helicase Q1 (Homo sapiens), P46063; RECQ1 DNA unwinding, red fluorescence kinetic read; Potency, µM (titrated, usually from 57.3 µM), without a hit: at the highest dose activity, negative = inhibition, hits mostly inhibitors; actives 0.54% (n = 240,000); AID 2549, 2010;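 also: plate controls were vehicle for no effect and no enzyme for full effect; nearly all actives have a fitted effect of over 30% in size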
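RECQ1T1 50 nM; forked duplex (20 bp + 30-nt ss tails) 200 nM, ATP 2 mM final; pH 8.0, 2 mM MgCl2, 2.5 ug/ml poly(dI-dC); 15 min compound preincubation; discontinuous kinetic read over 2 h at RT.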
BLM helicase inh: qHTS Assay for Inhibitors of Bloom's syndrome helicase (BLM); actives 0.2% (n = 350,000); RecQ-like DNA helicase BLM (Homo sapiens), P54132; Potency, µM (titrated, usually from 56.1 µM), for the others: at the top dose activity change, negative = inhibition, actives largely listed as inhibitors; recombinant BLM DNA unwinding, fluorescence dequenching; AID 2528, 2010;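 also: plate controls were vehicle for no effect and no enzyme for full effect; nearly all actives have a fitted effect of over 35% in size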
APE1 inh: qHTS Assay for Inhibitors of the Human Apurinic/apyrimidinic Endonuclease 1 (APE1); recombinant APE1, TAMRA/BHQ-2 abasic DNA cleavage fluorescence; DNA repair nuclease/redox regulator APEX1 (Homo sapiens), P27695; Potency, µM (top dose mostly 65.8 µM), without a hit: at the top dose activity change, negative = inhibition, usual class: inhibitors; actives 0.35% (n = 350,000);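 also: plate controls were vehicle for no effect and reference inhibitor for full effect; nearly all actives have a fitted effect of over 55% in size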
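Incision of a quenched TAMRA/BHQ-2 THF abasic-site duplex (50 nM) by 0.75 nM APE1, after 15 min compound preincubation, measured as fluorescence increase over three 60 s reads. Values normalized to buffer, DMSO and NSC13755 control wells.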
Starred values were filed as active, the others as inactive; i = inactive; u = inconclusive; x = no result given; ! = a repeat was not active; [ ] = another dose, or the depositor's remark. Unless noted, calls follow the shape of the dose curve; as a rule, active = well fitted curve in the direction sought with a large enough effect; inconclusive = small, poorly fitted or top-dose-only effect, or another doubt; inactive = no such curve, though single readings can be large; an effect the other way counts as inactive or inconclusive. Unless noted, % is scaled to controls: 0 for no effect and ±100 for the full control effect; potency is read from the fitted curve at half-maximal effect.

SMILES	TDP1 inh	L3MBTL1 block	JMJD2E inh	RECQ1 helicase	BLM helicase inh	APE1 inh
O=C1NC(=S)N(c2ccccc2)C(=O)/C1=C/c1ccco1	x	0%[2.29 µM]	x	x	22µM*	17µM*
C#CCO	6%	x	x	-8%	x	5%
O=C1NC(=O)N(CCc2ccc(F)cc2)C(=O)/C1=C/c1ccco1	x	x	-15%	28µM*	-20%	10µM*
CC(=O)O[C@H]1C[C@H](O[C@H]2[C@@H](O)C[C@H](O[C@H]3[C@@H](O)C[C@H](O[C@H]4CC[C@@]5(C)[C@H](CC[C@@H]6[C@@H]5C[C@@H](O)[C@]5(C)[C@@H](C7=CC(=O)OC7)CC[C@]65O)C4)O[C@@H]3C)O[C@@H]2C)O[C@H](C)[C@H]1O[C@@H]1O[C@H](CO)[C@@H](O)[C@H](O)[C@H]1O	x	x	x	x	x	3%
CC(C)c1cccc(O)c(=O)c1	13%	-1%	7.9µM*	25%	2%	-2%
Nc1ccc([N+](=O)[O-])cc1[N+](=O)[O-]	17%	x	x	-5%	x	-2%
Oc1ccc(/C=N/NP(=S)(c2ccccc2)c2ccccc2)c(O)c1O	7%	x	14µM*	-13%	-23%	u
O=C(N/N=C/c1c(O)n(Cc2ccccc2)c(=O)[nH]c1=O)c1ccccc1O	8%	14%	-3%	-5%	2%	6%
CCC(Cl)[N+](=O)[O-] (stereo unspecified)	13%	x	x	-5%	x	0%
CC1=CC2/C=C(\C)CCC(O)C(O)/C=C/C(=O)C23C(=O)NC(CC(C)C)C3C1C (stereo unspecified)	1%	3%	1%	-20%	-8%	-1%
CCN(CC)c1ccc(/C=C2/C(=O)NC(=O)N(Cc3ccco3)C2=O)cc1	u	u	-26%	32µM*	-1%	u
Cc1ccc(N2C(=O)/C(=C/c3ccc(CN(CCC#N)S(C)(=O)=O)o3)C(=O)NC2=S)cc1	-5%	32µM*	u	u	-6%	u
c1cc2cc(c1)C[n+]1ccc(c3ccccc31)NCc1ccc(cc1)CNc1cc[n+](c3ccccc13)C2	-7%[56.1 µM]	x	18µM*	i	251%	u
Cc1c(N=Nc2c(O)[nH]c(=S)[nH]c2=O)c(=O)n(-c2ccccc2)n1C	-2%	u	-6%	-21%	2%	-2%
CCOc1ccc2nc(N=Nc3c(O)[nH]c(=S)[nH]c3=O)sc2c1	-4%	7.9µM*	-6%	-11%	-9%	u
C/C1=C\[C@@H](C)C/C=C/[C@H]2[C@@H]3O[C@]3(C)[C@@H](C)[C@H]3[C@H](Cc4c[nH]c5ccccc45)NC(=O)[C@]32C(=O)/C=C/C(=O)[C@@H]1O	-6%	u	-1%	i	-15%	16µM*
CC(Cl)CCl (stereo unspecified)	6%	x	x	4%	x	-4%
ClCBr	15%	x	x	-3%	x	12%
FC(F)=C(F)CCSc1ncn[nH]1	-5%	-2%	4.5µM*	i	-2%	-3%
CN(C)[C@@H]1C(=O)C(C(N)=O)=C(O)[C@@]2(O)C(=O)C3=C(O)c4c(O)cccc4[C@@](C)(O)[C@H]3[C@H](O)[C@@H]12	x	1µM*!	u	11µM*!	-17%	7.9µM*!
CC1=C(O)C(=O)C=C2C1=CC=C1[C@]2(C)CC[C@@]2(C)C3C[C@](C)(C(=O)O)CC[C@@]3(C)CC[C@@]12C (stereo partly specified)	12%	x	u	-12%	-18%	-1%
CCCCC/C=C\C/C=C\C/C=C\C/C=C\CCCC(=O)NCCCl	u	x	x	-13%	-10%	u
CCCCC/C=C\C/C=C\C/C=C\C/C=C\CCCC(=O)O	9%	u	28µM*!	2.2µM*!	u	u
CC1CC(=O)O1 (stereo unspecified)	6%	x	x	2%	x	1%
COc1cccc(N2C(=O)/C(=C/c3ccc(C)o3)C(=O)NC2=S)c1	x	x	x	x	-13%	34%
SMILES	TDP1 inh	L3MBTL1 block	JMJD2E inh	RECQ1 helicase	BLM helicase inh	APE1 inh
Nc1nonc1C(=O)N/N=C/c1ccc([N+](=O)[O-])o1	-2%	35µM*	-5%	-1%	-9%	-1%
N/C(=N\[N+](=O)[O-])N/N=C/c1ccc(O)cc1	0%	2%	2%	0%	-4%	7%
O=S(=O)(O)F	x	x	x	-1%	x	4%
CCn1c(O)c(/C=N/NC(=O)c2ccccc2)c(=O)[nH]c1=S	8%	x	32µM*	i	-5%	4%
Oc1cc2c(cc1O)[C@H]1c3ccccc3CN[C@@H]1CC2	0%	x	u	-11%	-3%	8%
O=C1NC(=S)N(Cc2ccco2)C(=O)/C1=C\c1cccs1	x	x	14µM*	7.1µM*	28µM*	3.5µM*
CC[n+]1c(-c2ccccc2)c2cc(N)ccc2c2ccc(N)cc21	9%	x	u	32µM*!	u	32µM*!
COc1ccccc1/C=N/N=C(/N)N[N+](=O)[O-]	3%	x	u	-4%	0%	1%
CCC1OC2(C)C(O)C(/C=C/C=C/C=C/c3oc(=O)cc(OC)c3C)OC1(C)C2OC(C)=O (stereo unspecified)	13%	x	x	-18%	0%	-9%
Cc1nccc2c1[nH]c1ccc(Br)cc12	x	-10%	x	x	x	-5%
CN1C(=O)C(=Cc2ccc(N3CCOCC3)c([N+](=O)[O-])c2)C(=O)N(C)C1=O	0%	-1%	u	20%	1%	-1%
COc1cccc(N2CCN(Cc3cccc(Cl)c3)CC2)c1	3%	-10%	-11%	-1%	-3%	-6%
O=C1NC(=O)N(CCc2ccc(F)cc2)C(=O)/C1=C/c1cccs1	0%	x	6%	-2%	-7%	-9%
CCOc1cccc(N2C(=O)/C(=C/c3ccco3)C(=O)NC2=S)c1	x	-92%	x	x	28µM*	11µM*
CC(=O)c1ccc2c(c1)C1C(Cl)C(Sc3ccccc3[N+](=O)[O-])CC1C(C(=O)O)N2 (stereo unspecified)	-5%	4µM*	u	u	u	u
CC(C)c1ccc(N2C(=O)NC(=O)/C(=C\C=C\c3ccco3)C2=O)cc1	2%	x	-9%	16µM*	u	u
CN(C)c1ccc(/C=C2\C(=O)NC(=O)N(CCc3ccc(F)cc3)C2=O)cc1	-2%	x	u	i	-4%	1%
